In the supplement of paper PMC10646978:
± gives the standard deviation.

Tests used:
Settings in all cases: modulator concentration 10 µM
[1] = system: RAW-Dual (murine macrophage reporter line); assay: NF-kB reporter (SEAP) activity fold change vs agonist alone; higher = enhanced NF-kB activity
Outline: (§1)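 RAW-Dual murine macrophage reporter cells were seeded at 50 000 per well in 384-well plates and pre-incubated 1 hour at 37 °C with compound pin-transferred to 10 μM final. After 1 hour, a PRR agonist was added and cells incubated overnight. Supernatant NF-κB (SEAP, QUANTI-Blue, 620 nm absorbance) and IRF (Lucia luciferase, QUANTI-Luc, luminescence) signals were divided by the mean agonist-only control on the same plate to give fold change. Two replicate plates were averaged, with errors by propagation.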

[2] = system: RAW-Dual (murine macrophage reporter line); assay: IRF reporter (Lucia luciferase) activity fold change vs agonist alone; higher = enhanced IRF activity
Outline: as §1

[3] = system: RAW-Dual (murine macrophage reporter line); assay: viability score (confluency relative to resting cells, overnight) (fraction); higher = more viable, active = viable (0.7 or more)
Outline: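 In 384-well plates, RAW-Dual macrophages received compound at a final 10 μM overnight. Two confluency masks were then made with IncuCyte software from IncuCyte images of all imaged wells. The viability score is defined as confluency relative to resting cells. Passing the cutoff required both masks to lie above 70% of resting cells.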

[4] = agonist: CpG ODN 1826 0.5 ug/mL

COc1ccc(C=NN2CCN(C)CC2)c(OC)c1
NF-kB reporter [1, 4]: 0.84 ± 0.065 | NF-kB reporter ([1]; agonist: LPS 0.1 ug/mL): 0.95 ± 0.047 | NF-kB reporter ([1]; agonist: MPLA […]): 1.04 ± 0.09 | IRF reporter ([2]; agonist: 3'3'-cGAMP 10 ug/mL): 0.914 ± 0.056 | IRF reporter ([2]; agonist: LPS 0.1 ug/mL): 1.25 ± 0.08 | IRF reporter ([2]; agonist: MPLA […]): 1.33 ± 0.11 | viability score [3]: 1.01 (active)

CC1=C(C)CC2C(=O)N(c3ccccc3C)C(=O)C2C1 (stereo not drawn)
NF-kB reporter [1, 4]: 0.797 ± 0.064 | NF-kB reporter ([1]; agonist: LPS 0.1 ug/mL): 0.889 ± 0.068 | NF-kB reporter ([1]; agonist: MPLA […]): 1.06 ± 0.12 | IRF reporter ([2]; agonist: 3'3'-cGAMP 10 ug/mL): 0.982 ± 0.045 | IRF reporter ([2]; agonist: LPS 0.1 ug/mL): 1.35 ± 0.078 | IRF reporter ([2]; agonist: MPLA […]): 1.33 ± 0.15 | viability score [3]: 1.01 (active)

O=C(Nc1ccccn1)c1ccc(OCC2CCCO2)nc1 (stereo not drawn)
NF-kB reporter [1, 4]: 1.12 ± 0.064 | NF-kB reporter ([1]; agonist: LPS 0.1 ug/mL): 1.02 ± 0.077 | NF-kB reporter ([1]; agonist: MPLA […]): 1 ± 0.031 | IRF reporter ([2]; agonist: 3'3'-cGAMP 10 ug/mL): 0.936 ± 0.077 | IRF reporter ([2]; agonist: LPS 0.1 ug/mL): 1.04 ± 0.059 | IRF reporter ([2]; agonist: MPLA […]): 1.04 ± 0.1 | viability score [3]: 0.997 (active)

NNC(=O)CN1C(=O)C2CC=C(Cl)CC2C1=O (stereo not drawn)
NF-kB reporter [1, 4]: 0.984 ± 0.062 | NF-kB reporter ([1]; agonist: LPS 0.1 ug/mL): 0.976 ± 0.085 | NF-kB reporter ([1]; agonist: MPLA […]): 0.954 ± 0.035 | IRF reporter ([2]; agonist: 3'3'-cGAMP 10 ug/mL): 0.999 ± 0.088 | IRF reporter ([2]; agonist: LPS 0.1 ug/mL): 1.06 ± 0.058 | IRF reporter ([2]; agonist: MPLA […]): 0.917 ± 0.18 | viability score [3]: 0.999 (active)

O=C(Oc1ccc2ccccc2c1)c1ccccc1
NF-kB reporter [1, 4]: 0.981 ± 0.055 | NF-kB reporter ([1]; agonist: LPS 0.1 ug/mL): 1.06 ± 0.11 | NF-kB reporter ([1]; agonist: MPLA […]): 1.04 ± 0.066 | IRF reporter ([2]; agonist: 3'3'-cGAMP 10 ug/mL): 0.906 ± 0.06 | IRF reporter ([2]; agonist: LPS 0.1 ug/mL): 1.27 ± 0.12 | IRF reporter ([2]; agonist: MPLA […]): 1.12 ± 0.11 | viability score [3]: 0.975 (active)

Br.O=S(=O)(c1ccc(-c2csc(Nc3ccc(Cl)cc3)n2)cc1)N1CCOCC1
NF-kB reporter [1, 4]: 0.997 ± 0.09 | NF-kB reporter ([1]; agonist: LPS 0.1 ug/mL): 1.09 ± 0.071 | NF-kB reporter ([1]; agonist: MPLA […]): 1.09 ± 0.038 | IRF reporter ([2]; agonist: 3'3'-cGAMP 10 ug/mL): 0.907 ± 0.17 | IRF reporter ([2]; agonist: LPS 0.1 ug/mL): 1.11 ± 0.046 | IRF reporter ([2]; agonist: MPLA […]): 1.06 ± 0.1 | viability score [3]: 0.995 (active)

COc1ccc(CCn2c(C)c(C)n3c4c(=O)n(CCC(C)C)c(=O)n(C)c4nc23)cc1OC
NF-kB reporter [1, 4]: 0.95 ± 0.07 | NF-kB reporter ([1]; agonist: LPS 0.1 ug/mL): 1.01 ± 0.12 | NF-kB reporter ([1]; agonist: MPLA […]): 1.15 ± 0.14 | IRF reporter ([2]; agonist: 3'3'-cGAMP 10 ug/mL): 1.03 ± 0.048 | IRF reporter ([2]; agonist: LPS 0.1 ug/mL): 1.37 ± 0.24 | IRF reporter ([2]; agonist: MPLA […]): 1.57 ± 0.44 | viability score [3]: 0.95 (active)

CCCC(C(=O)OCCN(CC)CC)(c1ccccc1)c1ccccc1.Cl
NF-kB reporter [1, 4]: 0.851 ± 0.066 | NF-kB reporter ([1]; agonist: LPS 0.1 ug/mL): 0.924 ± 0.11 | NF-kB reporter ([1]; agonist: MPLA […]): 0.978 ± 0.084 | IRF reporter ([2]; agonist: 3'3'-cGAMP 10 ug/mL): 0.972 ± 0.055 | IRF reporter ([2]; agonist: LPS 0.1 ug/mL): 1.03 ± 0.27 | IRF reporter ([2]; agonist: MPLA […]): 1.03 ± 0.39 | viability score [3]: 1.02 (active)

CCc1nc2ccc(C(=O)NC3CCC(n4cccn4)CC3)cc2s1 (stereo not drawn)
NF-kB reporter [1, 4]: 1.02 ± 0.098 | NF-kB reporter ([1]; agonist: LPS 0.1 ug/mL): 1.04 ± 0.082 | NF-kB reporter ([1]; agonist: MPLA […]): 1.03 ± 0.054 | IRF reporter ([2]; agonist: 3'3'-cGAMP 10 ug/mL): 0.959 ± 0.047 | IRF reporter ([2]; agonist: LPS 0.1 ug/mL): 0.964 ± 0.045 | IRF reporter ([2]; agonist: MPLA […]): 0.925 ± 0.14 | viability score [3]: 1 (active)

Cc1cn2c(nc1=O)OC1C(O)C(CO)OC12 (stereo not drawn)
NF-kB reporter [1, 4]: 1.01 ± 0.08 | NF-kB reporter ([1]; agonist: LPS 0.1 ug/mL): 1.02 ± 0.075 | NF-kB reporter ([1]; agonist: MPLA […]): 0.953 ± 0.091 | IRF reporter ([2]; agonist: 3'3'-cGAMP 10 ug/mL): 1.02 ± 0.048 | IRF reporter ([2]; agonist: LPS 0.1 ug/mL): 1.29 ± 0.2 | IRF reporter ([2]; agonist: MPLA […]): 1.44 ± 0.4 | viability score [3]: 1.03 (active)

S=C(NCCN1CCCCC1)NCc1ccccc1
NF-kB reporter [1, 4]: 0.962 ± 0.14 | NF-kB reporter ([1]; agonist: LPS 0.1 ug/mL): 1 ± 0.055 | NF-kB reporter ([1]; agonist: MPLA […]): 0.99 ± 0.12 | IRF reporter ([2]; agonist: 3'3'-cGAMP 10 ug/mL): 1.01 ± 0.035 | IRF reporter ([2]; agonist: LPS 0.1 ug/mL): 1.33 ± 0.14 | IRF reporter ([2]; agonist: MPLA […]): 1.22 ± 0.12 | viability score [3]: 1.01 (active)

O=C(NCCN1CCOCC1)c1ccc(F)cc1
NF-kB reporter [1, 4]: 1.11 ± 0.1 | NF-kB reporter ([1]; agonist: LPS 0.1 ug/mL): 0.995 ± 0.094 | NF-kB reporter ([1]; agonist: MPLA […]): 1.01 ± 0.039 | IRF reporter ([2]; agonist: 3'3'-cGAMP 10 ug/mL): 1.05 ± 0.17 | IRF reporter ([2]; agonist: LPS 0.1 ug/mL): 1.03 ± 0.053 | IRF reporter ([2]; agonist: MPLA […]): 1 ± 0.12 | viability score [3]: 0.986 (active)

Cc1ccc(S(=O)(=O)N2CCN(C(C)C)CC2)cc1
NF-kB reporter [1, 4]: 1.13 ± 0.11 | NF-kB reporter ([1]; agonist: LPS 0.1 ug/mL): 0.94 ± 0.14 | NF-kB reporter ([1]; agonist: MPLA […]): 1.01 ± 0.043 | IRF reporter ([2]; agonist: 3'3'-cGAMP 10 ug/mL): 0.96 ± 0.17 | IRF reporter ([2]; agonist: LPS 0.1 ug/mL): 0.898 ± 0.037 | IRF reporter ([2]; agonist: MPLA […]): 0.994 ± 0.1 | viability score [3]: 0.996 (active)

O=[N+]([O-])c1cc2c(cc1C=Nc1ccc(O)cc1)OCO2
NF-kB reporter [1, 4]: 0.842 ± 0.14 | NF-kB reporter ([1]; agonist: LPS 0.1 ug/mL): 1.09 ± 0.17 | NF-kB reporter ([1]; agonist: MPLA […]): 1.27 ± 0.11 | IRF reporter ([2]; agonist: 3'3'-cGAMP 10 ug/mL): 0.443 ± 0.011 | IRF reporter ([2]; agonist: LPS 0.1 ug/mL): 1.19 ± 0.15 | IRF reporter ([2]; agonist: MPLA […]): 1.12 ± 0.22 | viability score [3]: 1 (active)
